Hits are enriched below; roughly 6.9% of the tested compounds scored in any of these assays.
MCF10A rereplic: induces DNA re-replication in MCF 10a normal breast cells; hit rate 2.9% among 350,000; AID 624296; MCF 10A DNA re-replication, Hoechst nuclear intensity, 48 h; Potency, µM (titrated, usually from 46.1 µM), inactives show top-dose activity, positive = re-replication, actives largely listed as activators; also: potency is read from the fitted curve at half-maximal effect; % of control where 0% means no effect; nearly all actives have a fitted effect of over 50% in size
SW480 rereplic: DNA re-replication induction in SW480 cells. SW480 DNA re-replication, Hoechst DNA content imaging, 48 h. Potency, µM (series often up to 46.1 µM), without a hit: at the top dose re-replication activation, most hits filed as activators. hit rate 1.8% among 340,000; also: potency is read from the fitted curve at half-maximal effect; % of control where 0% means no effect; nearly all actives have a fitted effect of over 55% in size
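Readout is total intensity of Hoechst-stained nuclei, excited at 405 nm and collected at 500-530 nm. Compound treatment lasted 48 hr at 37 C in 5% CO2 before staining.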
Vif-A3G inh: inhibitors of Vif-APOBEC3G interaction; Q9HC16; HeLa A3G-eYFP + Vif (tagged APOBEC3G with the HIV-1 protein that degrades it), YFP fluorescence, overnight; Potency, µM (series often up to 46.1 µM), inactives show at the top dose activity, negative = active, most hits filed as inhibitors; hit rate 0.076% among 410,000; also: potency is read from the fitted curve at half-maximal effect; % is scaled to controls: 0 for no effect and ±100 for the full control effect; nearly all actives have a fitted effect of over 60% in size
Target sequence (Q9HC16 whole entry, looked up): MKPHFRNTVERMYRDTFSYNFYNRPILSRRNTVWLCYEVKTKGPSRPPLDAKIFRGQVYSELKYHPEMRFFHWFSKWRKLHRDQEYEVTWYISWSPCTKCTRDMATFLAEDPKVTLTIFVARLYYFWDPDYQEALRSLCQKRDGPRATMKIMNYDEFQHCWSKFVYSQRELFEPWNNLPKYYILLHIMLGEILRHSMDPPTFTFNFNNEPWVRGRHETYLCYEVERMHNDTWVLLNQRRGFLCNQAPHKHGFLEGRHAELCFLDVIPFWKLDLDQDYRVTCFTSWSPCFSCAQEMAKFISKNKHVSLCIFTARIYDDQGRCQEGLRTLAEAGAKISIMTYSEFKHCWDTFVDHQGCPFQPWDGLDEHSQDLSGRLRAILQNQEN
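HeLa cells stably expressing Vif and C-terminally eYFP-tagged A3G, seeded overnight at 37 deg C, then exposed to compound by pintool overnight at 37 deg C. Rise in yellow fluorescence (Ex 488/Em 500-530, Acumen) marks blocked Vif-driven A3G degradation.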
Giardia killer: kills Giardia lamblia; Giardia lamblia trophozoite viability; activity change, % at 7.66 µM, hits read low; hit rate 0.15% among 340,000; AID 540267; in the data active = activity change below about -80%; inconclusive = between about -30% and that limit;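 also: parasites exposed to compound for two days anaerobically before the ATP read; % is scaled to controls: 0 for no effect and ±100 for the full control effect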
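Trophozoite viability was measured as ATP-dependent luminescence, read 15-30 min after reagent addition. Before that, parasites at 100 cells/well were exposed to compounds for 48 h, anaerobically, at 37 deg C.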
IL-1B inflam inh: blocks inflammasome-driven IL-1 beta release | THP-1 LPS/ATP IL-1B secretion, AlphaLISA, 16 h; hits give low values | activity change, % at 57.5 µM | hit rate 4.7% among 360,000 | AID 743279; in the data active = activity change below about -50%; inconclusive = mostly about -30% to -49%; also: % is scaled to controls: 0 for no effect and ±100 for the full control effect
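Secreted IL-1B measured by AlphaLISA bead assay after 16 h compound exposure of THP-1 cells; compounds (final up to 57.5 uM) added 1 h before LPS (250 ng/mL) and ATP (1.25 mM) stimulation; lower signal means less secretion.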
Vif-APOBEC3F blk: Vif-A3F binding inhibition | HeLa A3F-eYFP + Vif (tagged APOBEC3F with the HIV-1 protein that degrades it), YFP fluorescence increase | Potency, µM (doses to about 46.1 µM), for inactives: at the top dose activity, negative = active | hit rate 0.2% among 390,000; also: potency is read from the fitted curve at half-maximal effect; % of control where 0% means no effect; nearly all actives have a fitted effect of over 65% in size
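HeLa cells stably expressing A3F-eYFP plus Vif, plated and incubated overnight at 37 deg C, then exposed to compounds overnight at 37 deg C. Blocked degradation read as raised yellow fluorescence (Ex 488/Em 500-530).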
* = called active by the depositor; ? = inconclusive; / = no result given; [ ] = dose if it differs, or a comment. Unless noted, calls follow the shape of the dose curve; as a rule, active = well fitted curve in the direction sought with a large enough effect; inconclusive = small, poorly fitted or top-dose-only effect, or another doubt; inactive = no such curve, though single readings can be large; an effect the other way counts as inactive or inconclusive.

SMILES	MCF10A rereplic	SW480 rereplic	Vif-A3G inh	Giardia killer	IL-1B inflam inh	Vif-APOBEC3F blk
c1ccc2c(c1)cc1ccc3cccc4ccc2c1c34	?	21µM*	-8%	-11	-11	?
CCOC(=O)[C@]12Cc3cc(Cl)ccc3[C@H]1N(C)C(=O)c1ccccc12	/	/	/	/	-62*	/
CCOC(=O)C1(c2ccccc2)CCN(CCC(=O)Nc2ccccc2OC)CC1	-1%	-27%	3%	38	8	2%
COc1cc2c3c(c1OC)Oc1ccc(cc1)C[C@H]1c4c(cc(OC)c(OC)c4Oc4ccc(cc4)C[C@@H]3N(C)CC2)CCN1C	?	2.6µM*	-13%	14	-3	?
CC(C)OC(=O)c1cc(C(=O)c2cc(Cl)ccc2O)coc1=N	1%	0%	-29%	2	-1	?
O=C(Nc1ccc(Oc2ccc(Cl)cc2)c(Cl)c1)c1cc(I)cc(I)c1O	?	10%	0%	10	12	-19%
CCOC(=O)[C@]12Cc3cc(C)ccc3[C@H]1N(C)C(=O)c1ccccc12	/	/	/	/	-13	/
Cc1ccc(NC(=O)CCCn2c(=O)oc3ccccc32)c(O)c1	-34%	-11%	-1%	2	11	-2%
Cc1cc(C=C2C(=O)NC(=S)NC2=O)c(C)n1-c1ccc2c(c1)OCO2	?	?	-37%	16	-101*	-30%
O=C(COc1cccc(Cl)c1)N1CCN(CCc2ccncc2)CC1	/	/	1%	/	/	-5%
O=c1c(C=NCCN2CCNCC2)c(O)n(C2CCCCC2)c(=O)n1C1CCCCC1	?	?	1%	-2	-61*	0%
CC1(C)[C@@H](C=C(Cl)Cl)[C@@H]1C(=O)OCc1c(F)c(F)cc(F)c1F	2%	0%	/	/	/	/
COC(=O)C1=C(c2ccc(F)cc2F)C[C@@H]2CC[C@H]1N2C(=O)N1CCC(O)(c2ccc(Cl)cc2)CC1	7.3µM*	-1%	-9%	-7	-78*	0%
O=C(COc1ccccc1Cl)N1CCN(CCc2ccccn2)CC1	/	/	-1%	/	/	3%
C=C1C(=O)O[C@@H]2C[C@@H](C)[C@H]3C=CC(=O)[C@]3(O)C[C@@H]12	?	?	?	7	-99*	?
COc1cc(/C=C/c2nc3ccccc3c(=O)n2-c2cccc(O)c2)ccc1O	?	?	?	9	-23	?
O=C1/C(=C/c2ccccc2)C[C@@]2(O)[C@H]3Cc4ccc(O)c5c4[C@@]2(CCN3CC2CC2)C1O5 (some centres not stated)	4.6µM*	?	?	-18	-108*	-2%
C[C@]12CC[C@H]3C(=CCc4cc(O)ccc43)[C@@H]1CCC2=O	?	-26%	-8%	34	0	-2%
CCn1c(=O)oc2cc(NC(=O)CCl)ccc21	?	?	?	10	-100*	5%
CN1CCCC1c1cccnc1 (configuration not stated)	-1%	-1%	2%	?	2	-7%
CC1C(c2ccccc2)OCCN1C (configuration not stated)	1%	-2%	1%	14	3	4%
C[C@@H](Cc1ccccc1)NCCC(c1ccccc1)c1ccccc1	7%[20.6 µM]	11%[20.6 µM]	/	/	/	/
CN(C(=O)CN1CC=C(c2ccccc2)CC1)c1c(N)n(Cc2ccccc2)c(=O)[nH]c1=O	7%	-7%	-4%	-5	2	-11%
CCN(CC)c1ccc(CNCCc2ccc(F)cc2)cc1	27%	?	-9%	-6	-97*	6%
Cc1nn(Cc2ccccc2)c(Cl)c1C(=O)OC(C)C(=O)Nc1ccc(F)cc1Cl (configuration not stated)	21µM*	7%	-4%	-12	3	6%
SMILES	MCF10A rereplic	SW480 rereplic	Vif-A3G inh	Giardia killer	IL-1B inflam inh	Vif-APOBEC3F blk
CC1(C(=O)O)CCCC2(C)c3cc(O)ccc3CCC12 (configuration not stated)	18µM*	-13%	0%	5	-3	3%
COc1cc2c(c(OC)c1OC)-c1ccc(O)cc1[C@@H](NC(C)=O)CC2	?	?	-47%	21	50	-19%
O=S1(=O)N(CCN2CC=C(c3c[nH]c4cc(F)ccc34)CC2)c2cccc3c2N1CCC3	?	?	-2%	12	-59*	-9%
C=CCCC[C@@H]1OC(=O)CNC(=O)C([C@@H](C)CC)NC(=O)[C@@H]2CCCN2C(=O)C([C@@H](C)CC)OC(=O)[C@H](Cc2ccccc2)N(C)C(=O)[C@H](C(C)C)NC(=O)C1(C)C (some centres not stated)	/	/	-7%	/	-52*	/
CCCCn1c(NS(=O)(=O)c2ccccc2)c(C(=O)OCC)c2nc3ccccc3nc21	6.5µM*	16µM*	-19%	3	-23	-2%
CC(C)c1ccc(OCC(=O)N2CCN(CCc3ccncc3)CC2)cc1	/	/	2%	/	/	2%
COC(=O)CSC1=NP(=S)(SCC(=O)OC)N2CCCC2=C1C#N (configuration not stated)	1%	-3%	5%	10	-94*	-8%
CCOc1c(P(=S)(N(C)C)N(C)C)c(C)nn1-c1ccccc1	5%	-5%[9.22 µM]	1%	-6	-5	6%
CCN(CC)C(=O)COc1cc(C)cc2oc(=O)c3c(c12)CCCC3	-8%	2%	-7%	-6	-50*	-1%
O=Cc1c(C(=O)O)n(Cc2ccc(Cl)cc2)c2ccccc12	21%	-4%	?	-20	0	10µM*
Clc1ccc2c(c1)C(c1ccccc1)=NCc1nncn1-2	2%	-4%	/	/	/	/
C[n+]1c(-c2ccccc2)c2cc(N)ccc2c2ccc(N)cc21	-26%	-97%	8%	10	0	7%
CCc1ccccc1N1C(=O)/C(=C/c2ccc(N3CCN(C)CC3)o2)C(=O)NC1=S	-3%	-3%	-21%	2	-1	?
CNC(=O)Oc1cccc(-c2cn3cc(OC(=O)NC)ccc3n2)c1	17%	3%	1%	-8	14	0%
C[C@]12CCC(=O)C(O)=C1CC[C@@H]1[C@H]3CCC(=O)[C@@]3(C)CC[C@@H]12	15%	-2%	/	/	/	/
Cc1cccc(NC(=O)c2cc3c(=O)n4ccccc4nc3n2C)c1C	/	/	?	/	/	6%
CC1CC2(C)C(CCC3C2CCC2(C)C(OP(=O)(N4CC4)N4CC4)CCC32)CC1=O (configuration not stated)	13µM*	-3%	-5%	2	10	11%
O=C1CC2OCC=C3CN4CC[C@]56c7ccccc7N1C5C2[C@H]3C[C@H]46 (some centres not stated)	/	-3%	/	/	/	/
O=C(Nc1ccc2nc(-c3cccs3)c(-c3cccs3)nc2c1)NC1CC1	18µM*	?	2%	-5	?	-1%

Screens as filed in PubChem.
